# According to the supplement of paper PMC9694430:
# Test system: LOC_OS04G57630-cb004
# Test: thermal shift delta Tm vs DMSO control; higher = stronger stabilization (binding)
# Settings: 12.5 µM; protein concentration 2 µM
# In short: (§1)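 Rice kinase domain constructs, made in E. coli and purified, were placed in 96-well plates at 2 μM in 19.5 μl of 100 mM potassium phosphate pH 7.5, 150 mM NaCl, 10% glycerol and 5 × SYPRO Orange, with compound in DMSO. A temperature ramp from 25°C to 95°C at 0.05°C/s was used for differential scanning fluorimetry. The melting temperature shift is a triplicate mean compared with DMSO-only protein, derived from Boltzmann fits.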
# 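Also: purified Escherichia coli-expressed rice kinase domain construct.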
row,SMILES,thermal shift delta Tm [°C]
1,CN1CCN(c2cccc(Nc3nc4c(-c5ccc(S(C)(=O)=O)cc5)cccn4n3)c2)CC1,0.63
2,C[C@@H](NC(=O)c1ncnc(N)c1Cl)c1ncc(C(=O)Nc2cc(C(F)(F)F)c(Cl)cn2)s1,0.51
3,N#CC(=C(/N)Sc1ccccc1N)/C(C#N)=C(\N)Sc1ccccc1N,-0.53
4,Cc1cc(Nc2cc(N3CCN(C)CC3)nc(/C=C/c3ccccc3)n2)n[nH]1,3.73
5,OCCn1cc(-c2ccc3c(c2)CC/C3=N\O)c(-c2ccncc2)n1,0.24
6,COc1cc2c(c(OC)c1OC)-c1c(cc3c(c1OC)OCO3)CC(C)C(C)C2 (centres undefined) [Schisandrin B (Sch B)],0.17
7,COc1cc(N2CCN(C)CC2)ccc1Nc1nccc(-c2cn(C)c3cnccc23)n1,0.55
8,CN(c1ccccc1CNc1nc(Nc2ccc3c(c2)CC(=O)N3)ncc1C(F)(F)F)S(C)(=O)=O,3.74
9,CNC(=O)c1ccc(Nc2ncc(C(F)(F)F)c(NCc3nccnc3N(C)S(C)(=O)=O)n2)cc1,2.75
10,O=C(O)c1ccc2c3c1cccc3c(=O)n1c3ccccc3nc21,0.77
11,Cc1nc(Nc2n[nH]c3c2CN(C(=O)N[C@H](CN(C)C)c2ccccc2)C3(C)C)c2sccc2n1,0.4
12,C[C@H]1[C@H](C)CC[C@]2(C(=O)O)CC[C@]3(C)C(=CC[C@@H]4[C@@]5(C)C[C@@H](O)[C@H](O)[C@@](C)(CO)[C@@H]5CC[C@]43C)[C@H]12 [Asiatic Acid],0.45
13,COc1ccc(-c2cc3nccn3c(Nc3ncccc3C(N)=O)n2)cc1OC,1.09
14,O=C(NCc1ccccc1)c1csc(Nc2ccncn2)n1 [Thiazovivin],0.16
15,COc1cc(Nc2ncc(F)c(Nc3ccc4c(n3)NC(=O)C(C)(C)O4)n2)cc(OC)c1OC [R406 (free base)],2.15
16,Cc1ccc(S(=O)(=O)/C=C/C#N)cc1,2.48
17,O=c1c(O)c(-c2ccc(O)c(O)c2)oc2cc(O)cc(O)c12 [Quercetin],0.22
18,C[C@H]1CNC(=O)c2cnn3ccc(nc23)N[C@H](C)c2cc(F)ccc2O1,1.68
19,C[C@@H](Nc1cc(F)cc(F)c1)c1cc(C(=O)N(C)C)cc2c(=O)cc(N3CCOCC3)oc12,0.46

row,SMILES,thermal shift delta Tm [°C]
1,Nc1cccc(-c2cc3c(Oc4cccc(O)c4)ncnc3[nH]2)c1,1.21
2,"CC[C@H](CO)Nc1nc(NCc2ccccc2)c2ncn(C(C)C)c2n1 [Roscovitine (Seliciclib,CYC202)]",-0.29
3,CCn1c(=O)c(-c2ccc(Cl)cc2Cl)cc2cnc(Nc3ccc(N4CCNCC4)c(F)c3)nc21,4.17
4,Cc1c[nH]c2nc(Nc3ccc(N4CCN(C)CC4)c(F)c3)nc(-c3cccc(CC#N)c3)c12,4.89
5,N#C/C(=C(/N)Sc1ccc(N)cc1)c1ccccc1C(F)(F)F,-0.02
6,FC(F)(F)c1ccc(CNc2ccc(Cc3c[nH]c4ncc(Cl)cc34)cn2)cn1 [Pexidartinib (PLX3397)],1.53
7,COc1cc(N2CCC(N(C)C)CC2)ccc1Nc1ncc(Cl)c(Nc2ccccc2P(C)(C)=O)n1,2.89
8,CCN(CC)CCNC(=O)c1c(C)[nH]c(/C=C2\C(=O)Nc3ccc(F)cc32)c1C [Sunitinib Malate],4.24
9,CCC(=O)Nc1cccc(Oc2nc(Nc3ccc(N4CCN(C)CC4)cc3OC)ncc2Cl)c1,0.17
10,Cn1c(Nc2ccc(C(F)(F)F)cc2)nc2cc(Oc3ccnc(-c4ncc(C(F)(F)F)[nH]4)c3)ccc21,1.62
11,CCOc1cc(N2CCC(O)CC2)ccc1Nc1ncc2c(n1)N(C)c1ccccc1C(=O)N2C,-0.09
12,O=C(O)c1ccc(Nc2ncc3c(n2)-c2ccc(Cl)cc2C(c2c(F)cccc2F)=NC3)cc1,-0.29
13,C[C@@H]1CN(C(=O)c2ccc(NC(=O)c3cc(O[C@H](C)c4c(Cl)ccc(F)c4Cl)c(N)nn3)cc2)C[C@H](C)N1 [Ensartinib (X-396)],4.75
14,COc1ccc(F)c(F)c1C(=O)c1cnc(NC2CCN(S(C)(=O)=O)CC2)nc1N,0.37
15,N#Cc1cnc(Nc2cc(NC[C@H]3CNCCO3)c(C(F)(F)F)cn2)cn1,0.23
16,O=c1nc(N2CCOCC2)oc2c(-c3cccc4c3sc3ccccc34)cccc12,-0.05
17,Cc1nc(Nc2ncc(C(=O)Nc3c(C)cccc3Cl)s2)cc(N2CCN(CCO)CC2)n1 [Dasatinib],2.57
18,Cc1cc(Nc2cc(N3CCN(C)CC3)nc(/C=C/c3ccccc3)n2)n[nH]1 [ENMD-2076 L-(+)-Tartaric acid],4.1

# Test system: LOC_OS05G07850-cb002
# Test: as above
# Settings: 12.5 µM; protein concentration 2 µM
# In short: as §1
row,SMILES,thermal shift delta Tm [°C]
1,CN1CCN(c2cccc(Nc3nc4c(-c5ccc(S(C)(=O)=O)cc5)cccn4n3)c2)CC1,5.82
2,C[C@@H](NC(=O)c1ncnc(N)c1Cl)c1ncc(C(=O)Nc2cc(C(F)(F)F)c(Cl)cn2)s1,4.01
3,N#CC(=C(/N)Sc1ccccc1N)/C(C#N)=C(\N)Sc1ccccc1N,-1.4
4,Cc1cc(Nc2cc(N3CCN(C)CC3)nc(/C=C/c3ccccc3)n2)n[nH]1,11.7
5,OCCn1cc(-c2ccc3c(c2)CC/C3=N\O)c(-c2ccncc2)n1,2.18
6,COc1cc2c(c(OC)c1OC)-c1c(cc3c(c1OC)OCO3)CC(C)C(C)C2 (centres undefined) [Schisandrin B (Sch B)],1.23
7,COc1cc(N2CCN(C)CC2)ccc1Nc1nccc(-c2cn(C)c3cnccc23)n1,11.8
8,CN(c1ccccc1CNc1nc(Nc2ccc3c(c2)CC(=O)N3)ncc1C(F)(F)F)S(C)(=O)=O,11.3
9,CNC(=O)c1ccc(Nc2ncc(C(F)(F)F)c(NCc3nccnc3N(C)S(C)(=O)=O)n2)cc1,10.8
10,O=C(O)c1ccc2c3c1cccc3c(=O)n1c3ccccc3nc21,7.31
11,Cc1nc(Nc2n[nH]c3c2CN(C(=O)N[C@H](CN(C)C)c2ccccc2)C3(C)C)c2sccc2n1,1.45
12,C[C@H]1[C@H](C)CC[C@]2(C(=O)O)CC[C@]3(C)C(=CC[C@@H]4[C@@]5(C)C[C@@H](O)[C@H](O)[C@@](C)(CO)[C@@H]5CC[C@]43C)[C@H]12 [Asiatic Acid],0.11
13,COc1ccc(-c2cc3nccn3c(Nc3ncccc3C(N)=O)n2)cc1OC,10.1
14,O=C(NCc1ccccc1)c1csc(Nc2ccncn2)n1 [Thiazovivin],2.6
15,COc1cc(Nc2ncc(F)c(Nc3ccc4c(n3)NC(=O)C(C)(C)O4)n2)cc(OC)c1OC [R406 (free base)],13
16,Cc1ccc(S(=O)(=O)/C=C/C#N)cc1,7.56
17,O=c1c(O)c(-c2ccc(O)c(O)c2)oc2cc(O)cc(O)c12 [Quercetin],10.2
18,C[C@H]1CNC(=O)c2cnn3ccc(nc23)N[C@H](C)c2cc(F)ccc2O1,10.8
19,C[C@@H](Nc1cc(F)cc(F)c1)c1cc(C(=O)N(C)C)cc2c(=O)cc(N3CCOCC3)oc12,-0.67

row,SMILES,thermal shift delta Tm [°C]
1,Nc1cccc(-c2cc3c(Oc4cccc(O)c4)ncnc3[nH]2)c1,11.1
2,"CC[C@H](CO)Nc1nc(NCc2ccccc2)c2ncn(C(C)C)c2n1 [Roscovitine (Seliciclib,CYC202)]",0.09
3,CCn1c(=O)c(-c2ccc(Cl)cc2Cl)cc2cnc(Nc3ccc(N4CCNCC4)c(F)c3)nc21,10.6
4,Cc1c[nH]c2nc(Nc3ccc(N4CCN(C)CC4)c(F)c3)nc(-c3cccc(CC#N)c3)c12,15
5,N#C/C(=C(/N)Sc1ccc(N)cc1)c1ccccc1C(F)(F)F,-0.43
6,FC(F)(F)c1ccc(CNc2ccc(Cc3c[nH]c4ncc(Cl)cc34)cn2)cn1 [Pexidartinib (PLX3397)],8.75
7,COc1cc(N2CCC(N(C)C)CC2)ccc1Nc1ncc(Cl)c(Nc2ccccc2P(C)(C)=O)n1,15
8,CCN(CC)CCNC(=O)c1c(C)[nH]c(/C=C2\C(=O)Nc3ccc(F)cc32)c1C [Sunitinib Malate],8.46
9,CCC(=O)Nc1cccc(Oc2nc(Nc3ccc(N4CCN(C)CC4)cc3OC)ncc2Cl)c1,5.91
10,Cn1c(Nc2ccc(C(F)(F)F)cc2)nc2cc(Oc3ccnc(-c4ncc(C(F)(F)F)[nH]4)c3)ccc21,0.57
11,CCOc1cc(N2CCC(O)CC2)ccc1Nc1ncc2c(n1)N(C)c1ccccc1C(=O)N2C,1.85
12,O=C(O)c1ccc(Nc2ncc3c(n2)-c2ccc(Cl)cc2C(c2c(F)cccc2F)=NC3)cc1,4.66
13,C[C@@H]1CN(C(=O)c2ccc(NC(=O)c3cc(O[C@H](C)c4c(Cl)ccc(F)c4Cl)c(N)nn3)cc2)C[C@H](C)N1 [Ensartinib (X-396)],7.81
14,COc1ccc(F)c(F)c1C(=O)c1cnc(NC2CCN(S(C)(=O)=O)CC2)nc1N,3.17
15,N#Cc1cnc(Nc2cc(NC[C@H]3CNCCO3)c(C(F)(F)F)cn2)cn1,4.22
16,O=c1nc(N2CCOCC2)oc2c(-c3cccc4c3sc3ccccc34)cccc12,1.07
17,Cc1nc(Nc2ncc(C(=O)Nc3c(C)cccc3Cl)s2)cc(N2CCN(CCO)CC2)n1 [Dasatinib],4.35
18,Cc1cc(Nc2cc(N3CCN(C)CC3)nc(/C=C/c3ccccc3)n2)n[nH]1 [ENMD-2076 L-(+)-Tartaric acid],11.2
